Holding throughout (experiment): log2 fold change, soluble protein after heating vs DMSO (PISA); higher = thermal stabilisation; K562 lysate, 10 uM; active = over 0.2 and 3.5 SD of the protein, either way, in both replicates (recomputed)
Compound in experiment [1]: NCC(=O)Nc1ccc(-n2nc(C(F)(F)F)cc2-c2ccc3c(ccc4ccccc43)c2)cc1
The method in brief:
(§1)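 A 30 min treatment with 10 μM compound was applied to crude K562 extract at 1 mg/mL protein in PBS pH 7.4 with 1 mM MgCl2. Heating for 3 min spanned 48°C-58°C, after which aliquots were pooled, adjusted to 0.5% NP-40 at 4°C and spun at 21,000xg for 90 min. TMTpro 16plex LC-MS/MS of the supernatant, with channel sums equalised, gave values recorded as log-two fold change in thermal stability against solvent controls, from duplicates.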

Compound in a further experiment: O=C(CCCCCCC(=O)Nc1ccccc1)NO [vorinostat]
In short, it runs like this: as §1

Compound in a further experiment: O=C(O)c1ccc2c(c1)nc(Nc1cccc(Cl)c1)c1ccncc12 [silmitasertib]
The method in brief:
as §1

Compound in experiment [2]: O=C1NC(=O)C(c2cnc3ccccn23)=C1c1cn2c3c(cc(F)cc13)CN(C(=O)N1CCCCC1)CC2
The method in brief:
as §1

Compound in another experiment: c1cn2cc(-c3ccc4cn[nH]c4c3)nc(Nc3ccc(N4CCOCC4)cc3)c2n1 [entospletinib]
The method in brief:
as §1

Of roughly 8,800 targets only a part is listed; those with a hit were picked by preference. About 0.5% of all pairs of compound and target were hits. A number with no mark means an inactive call.

Sequence of UniProt Q8IY81 (Q8IY81 whole entry, looked up): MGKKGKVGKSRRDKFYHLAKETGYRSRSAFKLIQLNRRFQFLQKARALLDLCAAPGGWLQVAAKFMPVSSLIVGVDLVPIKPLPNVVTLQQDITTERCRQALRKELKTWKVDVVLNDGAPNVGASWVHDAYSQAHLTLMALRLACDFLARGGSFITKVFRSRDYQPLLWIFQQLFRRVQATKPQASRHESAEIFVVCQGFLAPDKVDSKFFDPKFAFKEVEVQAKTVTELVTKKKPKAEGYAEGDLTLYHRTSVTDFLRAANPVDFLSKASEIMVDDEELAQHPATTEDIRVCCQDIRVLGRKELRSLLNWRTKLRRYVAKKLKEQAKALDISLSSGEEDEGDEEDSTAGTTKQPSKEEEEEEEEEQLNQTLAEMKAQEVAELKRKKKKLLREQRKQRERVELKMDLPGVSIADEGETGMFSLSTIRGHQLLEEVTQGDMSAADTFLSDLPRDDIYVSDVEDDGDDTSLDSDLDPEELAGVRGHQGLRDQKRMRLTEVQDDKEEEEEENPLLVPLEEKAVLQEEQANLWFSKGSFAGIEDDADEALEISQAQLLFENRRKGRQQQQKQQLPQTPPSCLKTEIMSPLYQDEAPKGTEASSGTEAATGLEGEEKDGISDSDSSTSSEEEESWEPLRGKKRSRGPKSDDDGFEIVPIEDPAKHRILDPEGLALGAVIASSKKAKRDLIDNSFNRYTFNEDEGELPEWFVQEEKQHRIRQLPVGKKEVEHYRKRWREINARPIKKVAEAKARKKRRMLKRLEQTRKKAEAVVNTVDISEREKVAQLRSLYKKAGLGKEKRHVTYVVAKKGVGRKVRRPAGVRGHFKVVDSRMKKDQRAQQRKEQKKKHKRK
Sequence of UniProt P11171 (P11171 whole entry, looked up): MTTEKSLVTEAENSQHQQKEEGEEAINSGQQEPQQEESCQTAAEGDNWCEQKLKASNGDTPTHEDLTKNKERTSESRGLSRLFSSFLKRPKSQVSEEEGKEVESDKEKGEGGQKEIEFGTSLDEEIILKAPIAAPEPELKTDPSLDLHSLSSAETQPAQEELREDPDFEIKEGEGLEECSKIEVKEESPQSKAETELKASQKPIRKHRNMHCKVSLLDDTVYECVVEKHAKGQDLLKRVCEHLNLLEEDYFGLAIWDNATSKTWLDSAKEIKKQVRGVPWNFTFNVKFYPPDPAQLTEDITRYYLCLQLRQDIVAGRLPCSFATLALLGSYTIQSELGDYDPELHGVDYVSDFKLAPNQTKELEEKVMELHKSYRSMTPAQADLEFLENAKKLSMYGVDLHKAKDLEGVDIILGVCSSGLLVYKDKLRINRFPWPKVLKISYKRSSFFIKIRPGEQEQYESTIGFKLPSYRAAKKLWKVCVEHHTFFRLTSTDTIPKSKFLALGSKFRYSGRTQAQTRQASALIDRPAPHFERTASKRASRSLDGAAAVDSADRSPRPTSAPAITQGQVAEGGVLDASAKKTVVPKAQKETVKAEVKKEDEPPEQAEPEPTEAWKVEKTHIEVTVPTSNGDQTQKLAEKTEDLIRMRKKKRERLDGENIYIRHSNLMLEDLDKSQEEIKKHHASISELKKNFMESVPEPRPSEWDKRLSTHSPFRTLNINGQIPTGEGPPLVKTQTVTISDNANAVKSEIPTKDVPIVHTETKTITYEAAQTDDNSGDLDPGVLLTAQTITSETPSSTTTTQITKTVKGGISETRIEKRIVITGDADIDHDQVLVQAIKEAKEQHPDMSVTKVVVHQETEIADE
Sequence of UniProt P02774 (P02774 whole entry, looked up): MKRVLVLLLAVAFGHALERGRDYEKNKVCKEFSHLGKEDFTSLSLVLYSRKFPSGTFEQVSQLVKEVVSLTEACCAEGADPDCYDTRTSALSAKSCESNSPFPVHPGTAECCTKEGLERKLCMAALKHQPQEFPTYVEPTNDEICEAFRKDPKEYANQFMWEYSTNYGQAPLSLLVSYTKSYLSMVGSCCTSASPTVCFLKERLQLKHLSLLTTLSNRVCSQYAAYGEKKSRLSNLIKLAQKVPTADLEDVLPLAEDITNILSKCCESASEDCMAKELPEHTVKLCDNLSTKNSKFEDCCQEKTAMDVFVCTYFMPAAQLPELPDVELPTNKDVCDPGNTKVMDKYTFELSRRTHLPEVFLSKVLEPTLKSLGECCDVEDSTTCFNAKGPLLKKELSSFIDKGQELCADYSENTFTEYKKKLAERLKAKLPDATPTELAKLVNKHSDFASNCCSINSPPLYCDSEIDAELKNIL
Sequence of UniProt Q9Y2H6 (Q9Y2H6 whole entry, looked up): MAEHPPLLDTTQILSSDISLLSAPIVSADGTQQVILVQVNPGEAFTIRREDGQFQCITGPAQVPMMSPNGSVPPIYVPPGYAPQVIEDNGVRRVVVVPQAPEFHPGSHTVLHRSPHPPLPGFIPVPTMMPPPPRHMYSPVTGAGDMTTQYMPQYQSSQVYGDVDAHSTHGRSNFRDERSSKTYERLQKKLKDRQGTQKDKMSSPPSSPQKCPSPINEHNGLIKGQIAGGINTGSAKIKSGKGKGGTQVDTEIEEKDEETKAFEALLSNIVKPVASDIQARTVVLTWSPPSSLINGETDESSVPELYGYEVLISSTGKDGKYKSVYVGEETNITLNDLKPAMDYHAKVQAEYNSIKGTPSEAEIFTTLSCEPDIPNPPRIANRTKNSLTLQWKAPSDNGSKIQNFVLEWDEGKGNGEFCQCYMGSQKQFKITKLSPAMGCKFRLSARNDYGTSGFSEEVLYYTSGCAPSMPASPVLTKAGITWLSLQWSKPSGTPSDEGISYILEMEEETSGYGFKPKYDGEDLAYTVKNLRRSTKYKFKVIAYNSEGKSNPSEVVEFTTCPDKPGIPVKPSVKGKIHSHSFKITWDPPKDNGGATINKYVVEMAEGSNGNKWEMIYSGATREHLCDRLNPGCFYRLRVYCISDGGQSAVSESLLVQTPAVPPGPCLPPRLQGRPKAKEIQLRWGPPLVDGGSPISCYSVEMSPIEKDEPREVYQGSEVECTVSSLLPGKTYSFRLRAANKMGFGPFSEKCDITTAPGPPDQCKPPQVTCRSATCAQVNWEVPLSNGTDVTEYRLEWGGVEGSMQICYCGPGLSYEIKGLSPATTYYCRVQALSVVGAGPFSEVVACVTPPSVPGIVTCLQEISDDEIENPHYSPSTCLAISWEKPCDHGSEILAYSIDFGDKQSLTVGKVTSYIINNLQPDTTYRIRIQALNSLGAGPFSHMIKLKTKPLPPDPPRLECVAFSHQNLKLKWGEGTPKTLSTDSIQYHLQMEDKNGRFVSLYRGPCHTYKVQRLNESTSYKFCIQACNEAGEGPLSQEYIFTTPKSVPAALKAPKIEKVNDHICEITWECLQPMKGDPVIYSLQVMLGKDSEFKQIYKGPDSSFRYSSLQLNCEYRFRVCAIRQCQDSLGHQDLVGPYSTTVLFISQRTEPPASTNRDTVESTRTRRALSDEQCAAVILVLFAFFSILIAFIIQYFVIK
Sequence of UniProt Q15717 (Q15717 whole entry, looked up): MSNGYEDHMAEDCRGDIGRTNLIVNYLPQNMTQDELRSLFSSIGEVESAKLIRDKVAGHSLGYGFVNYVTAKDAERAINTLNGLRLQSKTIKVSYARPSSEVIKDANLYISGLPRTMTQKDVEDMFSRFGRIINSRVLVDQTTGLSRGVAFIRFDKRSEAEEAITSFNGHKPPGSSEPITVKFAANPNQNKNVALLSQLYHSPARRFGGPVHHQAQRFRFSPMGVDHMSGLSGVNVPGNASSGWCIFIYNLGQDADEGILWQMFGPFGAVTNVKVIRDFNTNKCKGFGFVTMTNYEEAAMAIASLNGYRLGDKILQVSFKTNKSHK
Sequence of UniProt P22102 (P22102 whole entry, looked up): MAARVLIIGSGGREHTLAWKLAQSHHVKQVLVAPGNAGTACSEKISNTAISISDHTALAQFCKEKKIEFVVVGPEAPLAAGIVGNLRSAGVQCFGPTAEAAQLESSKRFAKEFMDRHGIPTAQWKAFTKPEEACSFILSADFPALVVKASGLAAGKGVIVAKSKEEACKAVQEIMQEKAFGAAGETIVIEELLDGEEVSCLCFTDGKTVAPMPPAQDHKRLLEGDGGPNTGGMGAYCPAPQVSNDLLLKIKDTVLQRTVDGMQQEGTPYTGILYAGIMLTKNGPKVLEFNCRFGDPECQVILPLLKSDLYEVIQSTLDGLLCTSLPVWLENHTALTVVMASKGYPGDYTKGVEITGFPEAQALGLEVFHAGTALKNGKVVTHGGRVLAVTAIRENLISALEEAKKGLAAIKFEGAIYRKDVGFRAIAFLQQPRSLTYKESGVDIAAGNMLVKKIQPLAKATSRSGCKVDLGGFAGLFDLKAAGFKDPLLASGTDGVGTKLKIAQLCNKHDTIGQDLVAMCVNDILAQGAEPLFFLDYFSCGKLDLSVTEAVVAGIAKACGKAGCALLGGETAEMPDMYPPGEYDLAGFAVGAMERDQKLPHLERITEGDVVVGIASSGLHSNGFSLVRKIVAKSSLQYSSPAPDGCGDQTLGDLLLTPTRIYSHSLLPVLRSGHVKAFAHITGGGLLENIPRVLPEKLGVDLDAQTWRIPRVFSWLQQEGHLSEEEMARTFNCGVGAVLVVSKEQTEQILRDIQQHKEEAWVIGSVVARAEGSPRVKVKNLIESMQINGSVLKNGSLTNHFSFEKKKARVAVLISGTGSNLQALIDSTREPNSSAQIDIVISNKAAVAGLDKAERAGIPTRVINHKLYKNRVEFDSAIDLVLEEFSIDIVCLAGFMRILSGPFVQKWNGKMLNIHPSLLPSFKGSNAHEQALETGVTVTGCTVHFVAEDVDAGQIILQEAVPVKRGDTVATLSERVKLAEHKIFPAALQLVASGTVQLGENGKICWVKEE
Sequence of UniProt Q9Y6B2 (Q9Y6B2 whole entry, looked up): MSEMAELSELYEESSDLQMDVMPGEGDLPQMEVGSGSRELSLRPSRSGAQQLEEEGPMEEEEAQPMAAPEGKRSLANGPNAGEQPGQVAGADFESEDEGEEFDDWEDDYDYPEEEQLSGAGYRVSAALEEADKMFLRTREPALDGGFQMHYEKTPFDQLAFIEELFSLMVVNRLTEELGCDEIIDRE

Regarding GART (UniProt P22102), the log2 fold change in experiment [1] was 0.017; with vorinostat, -0.303 (active); in the experiment with silmitasertib, 0.006; in experiment [2] it was 0.003; in the experiment with entospletinib, 0.012.
Turning to GC isoform 3 (UniProt P02774), the log2 fold change in experiment [1] is -0.058; in experiment [2] it was 0.076; in the experiment with entospletinib, -0.053.
For the target EID1 (UniProt Q9Y6B2), the values for the log2 fold change in the experiment with vorinostat, in the experiment with silmitasertib and with entospletinib were -0.192, 0.191 and -0.143, respectively.
On to FNDC3A (UniProt Q9Y2H6), for which the log2 fold change in the experiment with vorinostat was -0.018; with silmitasertib it was -0.119; in experiment [2], -0.146.
Consider EPB41 isoform 4 (UniProt P11171), for which the log2 fold change in the experiment with vorinostat is 0.071; in the experiment with silmitasertib, 0.101; in experiment [2], -0.085.
Consider FTSJ3 (UniProt Q8IY81), for which the log2 fold change in experiment [1] is -0.034; in the experiment with vorinostat, 0.068; with silmitasertib, 0.017; in experiment [2] it was 0.012; with entospletinib, -0.043.
Regarding GCA (UniProt P28676), the figures for the log2 fold change with vorinostat and with silmitasertib were 1.36 (active) and -0.104, respectively.
Take GBA2 (UniProt Q9HCG7): the log2 fold change with vorinostat is -0.089; with silmitasertib, -0.004; in experiment [2], -0.091; with entospletinib, -0.102.
For the target FTSJ1 isoform 2 (UniProt Q9UET6), the log2 fold change in experiment [1] was -0.109; with entospletinib, 0.047.
With EWSR1 (UniProt H7BY36), the log2 fold change is 0.136 in experiment [1], -0.047 in experiment [2] and 0.016 with entospletinib.
On to GART (UniProt C9JZG2), for which the log2 fold change is -0.069 in experiment [2] and 0.037 with entospletinib.
On to ELAVL1 isoform 2 (UniProt Q15717), for which the log2 fold change is 0.042 in experiment [1]; -0.326 (active) with vorinostat; 0.059 with silmitasertib; -0.051 in experiment [2]; 0 with entospletinib.

These data come from the supplement of paper PMC10849652.
